Source: PubChem
PNC assembly inh – perinucleolar compartment assembly inhibition. PC3M PTB-GFP, PNC prevalence imaging, 16 h; hits give low values. activity change (PNC), negative = inhibition, % at 10 µM. hit rate 3.1% among 140,000. AID 2417;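 active = readout at or below -70, meaning at least 70% loss of cells showing the perinucleolar compartment, a nuclear body marking cancer cells; inconclusive = readout between -30 and a set limit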;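 note: plate controls were DMSO wells for no effect and camptothecin positive control wells for full effect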
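Compounds are pinned in duplicate onto adhered PC3M cells stably expressing GFP-tagged PTB and incubated 16 h at 37 C. Cells are then fixed, nuclei stained with Hoechst, and PNC-positive cells counted.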
HTT cytoprotect – cytoprotection in Huntington HTT-Q103 PC12 cell model; PC12 HTT-Q103 induced, cytoprotection, ATP luminescence, 40 h; Potency, µM (titrated, usually from 56.4 µM), without a hit: cytoprotection (ATP increase), most hits filed as activators; hit rate 0.14% among 230,000; note: potency is the fitted concentration of half-maximal effect; % of control where 0% means no effect; nearly all actives have a fitted effect of over 45% in size
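Quantitative HTS on tebufenozide-induced (100 nM) PC12 cells expressing HTTQ103 exon 1–GFP; compounds tested as a concentration series; survival measured via cellular ATP.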
HPGD inh – blocks human HPGD enzyme activity; Potency, µM, inactives show top-dose activity change, negative = inhibition, most hits filed as inhibitors; purified HPGD, NADH fluorescence kinetic, PGE2 substrate; hit rate 4.3% among 150,000; P15428; active = well fitted inhibition curve with a large enough effect, not every such curve was filed as active; inconclusive = small, poorly fitted or top-dose-only effect, or another doubt; inactive = no such curve, though single readings can be large or run the other way; note: potency is the fitted concentration of half-maximal effect; % is set by controls: 0 for no effect and ±100 for the full control effect
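20 nM HPGD preincubated 15 min at room temperature with compound in 50 mM Tris-HCl pH 8, 0.01% Tween 20. Started with 1 mM NAD+ and 30 uM prostaglandin E2; NADH fluorescence (360/450 nm) read 5 times over 30-s intervals, last minus first.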
HttQ103 aggreg – mutant huntingtin aggregation inhibition | AID 1688 | PC12 HttQ103-GFP aggregates, Acumen cytometry, 40 h | hit rate 1.1% among 220,000 | Potency, µM (highest dose often 46.1 µM), inactives show at the top dose activity change, negative = inhibition, actives largely listed as inhibitors; note: potency is the fitted concentration of half-maximal effect; % is set by controls: 0 for no effect and ±100 for the full control effect; nearly all actives have a fitted effect of over 60% in size
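PC12/HTTQ103-GFP, ecdysone-inducible; teb 100 nM; cpd qHTS titration; GFP aggregates read on laser cytometer, Ex 488/Em 500-530 nm.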
CBFb-RUNX1 inh – CBF-beta/RUNX1 interaction disruption; AlphaScreen CBFb-His/RUNX1-biotin binding, biochemical; AID 1477; 230,000 tested, under 10 active; Potency, µM (titrated, usually from 59.8 µM), for inactives: top-dose activity, negative = inhibition, hits mostly inhibitors; Q01196+Q13951; note: % of control where 0% means no effect
Target sequence (Q01196 whole entry, looked up): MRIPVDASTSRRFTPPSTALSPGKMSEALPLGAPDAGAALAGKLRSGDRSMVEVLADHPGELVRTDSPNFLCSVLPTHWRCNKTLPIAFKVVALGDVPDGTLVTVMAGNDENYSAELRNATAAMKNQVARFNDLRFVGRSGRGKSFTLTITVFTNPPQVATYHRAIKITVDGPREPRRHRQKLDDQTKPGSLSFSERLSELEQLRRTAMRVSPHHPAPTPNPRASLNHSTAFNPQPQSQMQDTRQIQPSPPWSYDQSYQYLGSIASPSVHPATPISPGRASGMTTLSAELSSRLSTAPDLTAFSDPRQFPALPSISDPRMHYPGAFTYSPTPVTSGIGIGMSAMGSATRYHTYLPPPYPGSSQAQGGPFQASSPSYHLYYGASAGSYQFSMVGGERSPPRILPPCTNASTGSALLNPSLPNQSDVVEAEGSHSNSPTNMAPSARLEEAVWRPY
Target sequence (Q13951 whole entry, looked up): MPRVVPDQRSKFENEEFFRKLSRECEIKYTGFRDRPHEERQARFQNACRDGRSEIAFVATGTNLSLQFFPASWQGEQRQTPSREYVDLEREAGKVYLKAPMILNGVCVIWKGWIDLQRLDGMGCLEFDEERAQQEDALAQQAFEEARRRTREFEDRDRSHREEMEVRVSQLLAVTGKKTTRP
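Read-out: AlphaScreen. Format: His-CBF-beta with biotinylated RUNX1 (30 nM each) preincubated 20 min, compound 15 min, Ni-chelate plus streptavidin beads 90 min; room temperature throughout.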
ALDH1A1 inh – ALDH1A1 (human) enzyme inhibition; Potency, µM (highest dose often 75.3 µM), inactives show top-dose activity, negative = inhibition, actives largely listed as inhibitors; hit rate 7.3% among 220,000; AID 1030; Purified ALDH1A1, NADH fluorescence, propionaldehyde substrate; active = well fitted inhibition curve with a large enough effect, not every such curve was filed as active; inconclusive = small, poorly fitted or top-dose-only effect, or another doubt; inactive = no such curve, though single readings can be large or run the other way;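 note: potency is the fitted concentration of half-maximal effect; plate controls were no enzyme wells and a reference inhibitor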
Numbers without * were called inactive; u = inconclusive; x = no result given; [ ] = remark or other dose. Sampled rows, rich in hits. Any-hit rate of the full collection: about 11%. Unless noted, calls come from the whole dose curve; as a rule, active = well fitted curve in the direction sought with a large enough effect; inconclusive = small, poorly fitted or top-dose-only effect, or another doubt; inactive = no such curve, though single readings can be large; an effect the other way counts as inactive or inconclusive.

SMILES	PNC assembly inh	HTT cytoprotect	HPGD inh	HttQ103 aggreg	CBFb-RUNX1 inh	ALDH1A1 inh
O=C(/C(=N\Nc1ccc(Br)cc1)Sc1nnnn1-c1ccccc1)c1ccccc1	78.8	3.2%[10 µM]	-8.9%	-10.2%	2.2%	1.58µM*
O=C(NC1CCCCCC1)C(=S)NCc1ccccc1	x	-23.0%	x	-4.6%[9.22 µM]	0.9%	25.1µM*
Clc1ccc(OCCSc2nnnn2C2CCCCC2)cc1	u	-10.0%	-12.4%	-17.4%	19.8%	u
NNC(=O)C1CC1c1ccccc1 (stereo not drawn)	-17.3	3.7%[10 µM]	x	11.7%	-4.9%	3.98µM*
C[C@H]1Cc2c(COc3ccccc3)nc3c(c2CO1)CN(C(=O)NCCc1c[nH]c2ccccc12)CC3	x	-23.7%[10 µM]	1.3%	x	1.3%[13.1 µM]	11.9%[13.5 µM]
COc1ccc2cc(/C=C3\SC(=S)NC3=O)c(N3CCOCC3)nc2c1	u	-0.4%[10 µM]	20µM*	u	-9.0%	21.9%
CC(Cc1ccccc1)NC(=O)CSc1nc2nc3c(cc2c(=O)n1-c1ccccc1)COC(C)(C)C3 (stereo not drawn)	-21.8	0.5%	-8.7%	25.0%	-2.3%	1.58µM*
CCOc1ccccc1-n1c(N)c(C(N)=O)sc1=S	-11.2	-7.7%	-25.7%	10.1%	-0.3%	u
COc1ccc(NC(=O)Cn2c(=O)n(CC3CCCO3)c(=O)c3ccccc32)c(OC)c1 (stereo not drawn)	x	-17.2%	x	17.1%	4.8%	0.0282µM*
C=CCc1cccc(/C=N/NC(=O)C(C)Nc2cccc(C)c2)c1O (stereo not drawn)	x	-128.0%	x	11.2µM*	0.2%	-1.1%
C=CCNC1=C2C[C@@H](C)C[C@H](OC)[C@H](O)[C@@H](C)/C=C(\C)[C@H](OC(N)=O)[C@@H](OC)/C=C/C=C(\C)C(=O)NC(=CC1=O)C2=O	x	-54.1%[10 µM]	-8.8%	x	-8.5%[13.1 µM]	-0.2%[13.5 µM]
Cc1cccc(N2C(=O)CC(N3CCN(C(=O)c4ccccc4)CC3)C2=O)c1 (stereo not drawn)	10.4	-11.3%	-11.2%	5.8%	10.0%	25.1µM*
C=CCn1c(-c2csc3c2CCC(C)C3)n[nH]c1=S (stereo not drawn)	u	65.2%[0.074 µM]	20µM*	13.1%	-5.7%	u
CC1(C)CC(=O)C(C(C2=C(O)CC(C)(C)CC2=O)c2ccc(Br)s2)C(=O)C1 (stereo not drawn)	-0.9	40.9%[10 µM]	1.41µM*	13.5%	0.3%	3.55µM*
CCCCCCc1cc2cc(C(=O)Nc3ccccc3)c(=O)oc2cc1O	-19.7	-39.0%[10 µM]	u	2.24µM*	-6.0%	138.0%
O=S(=O)(O)CCCc1cccc2ccccc12	x	10.6%[10 µM]	-3.8%	x	x	-0.8%[13.5 µM]
CCCCCCCCCCCCCCCCCC(=O)NCCc1ccc(O)c(O)c1	x	-11.3%	1.5%	x	14.2%	-1.9%
Cc1cc(C)cc(C(=O)N(C)[C@H](Cc2ccc(-c3ccccc3)cc2)C(=O)N[C@@H](Cc2c[nH]c3ccccc23)C(=O)O)c1	x	-146.4%[1.9 µM]	6.3%	x	-0.6%	-0.4%
Nc1cc2c(cc1C(=O)c1ccc(Cl)cc1)OCCO2	18.6	-20.2%	-11.2%	-6.5%	x	-0.3%
CC1CN(Cc2ccccc2)C(C)CC1O (stereo not drawn)	x	31.7%[10 µM]	x	-3.3%[9.22 µM]	3.0%	13.2%
CN(C(=O)c1ccccc1)c1ccc(OCC(=O)NC2CCS(=O)(=O)C2)cc1 (stereo not drawn)	-12.8	9.4%	-14.8%	-10.7%	-9.9%	14.1µM*
CC(=O)NC(Cc1ccc(C(C)C)cc1)C(=O)NC1CCN(c2nc(C)cc(C)n2)CC1 (stereo not drawn)	-7.6	-4.1%[10 µM]	-13.8%	7.2%	5.1%	u
CCCCOC(=O)Nc1ccc(C(N)=O)cc1	u	-19.8%	-3.5%	-4.7%	1.1%	11.0%
COCCn1c(NC(=S)NC(=O)C2CC2)cc(=O)[nH]c1=O	x	-33.6%	x	2.1%	7.4%	0.631µM*
Cc1ccc(-n2ncc3c(=O)[nH]c(SCC(=O)N4CCCC4)nc32)cc1C	21.4	-14.2%	15.8µM*	16.8%	1.6%[2.36 µM]	-1.1%
SMILES	PNC assembly inh	HTT cytoprotect	HPGD inh	HttQ103 aggreg	CBFb-RUNX1 inh	ALDH1A1 inh
COC(=O)c1cc(NC(=O)c2c(Cl)cnn2C)cc(C(=O)OC)c1	-100.8*	10.2%[0.074 µM]	-9.5%	4.9%	6.2%	-5.2%
COCCN(C(=O)CCc1ccccc1OC)c1nnc(-c2cccnc2)s1	x	-3.0%[10 µM]	x	-2.0%[9.22 µM]	2.8%	3.9%
CCOc1ccccc1NC(=O)CN(c1ccc(C)cc1)S(=O)(=O)c1c(C)noc1C	-131.7*	-9.3%	-12.1%	-23.5%	21.7%	14.7%
CN(C)c1ccc(/C=C(\C#N)c2ccccc2)cc1	x	-57.3%[10 µM]	x	-19.0%[9.22 µM]	-28.7%	u
Cc1cc2c(cc1C)NC(c1c(C)n(C)n(-c3ccccc3)c1=O)C1=C(CC(C)(C)CC1=O)N2 (stereo not drawn)	33.8	-9.2%	-18.7%	-6.2%	8.3%	22.4µM*
N#CC1=C(N)Oc2cc(N)ccc2C1c1ccc(F)cc1 (stereo not drawn)	u	-10.9%	-19.6%	-4.4%	-8.5%	-13.3%
O=C(NC(=S)N1CCN(c2ccc([N+](=O)[O-])cc2)CC1)c1ccccc1F	-22.9	-18.3%[0.074 µM]	-18.4%	11.7%	-25.3%	25.1µM*
COc1cccc(C(=O)Nc2cccc(-c3nnc(-c4ccco4)o3)c2)c1	-2.1	-55.4%	20µM*	4.0%	-2.5%	u
CCC(C)Nc1nc(Cl)nc(N(C#N)CN2C(=O)c3ccccc3S2(=O)=O)n1 (stereo not drawn)	x	-37.0%	x	10.9%	8.1%	12.6µM*
CCN(CC)CCNC(=O)c1cc(Sc2nnc(C)s2)nc2ccccc12	-22.4	4.7%[10 µM]	1.26µM*	-15.3%	-5.0%	8.9%
COc1ccc(CC(NC(C)=O)C(=O)NC2CCN(c3ncccc3[N+](=O)[O-])CC2)cc1 (stereo not drawn)	x	-28.7%	x	0.9%	4.2%	6.31µM*
C=CCOC(=O)N[C@@H](Cc1ccccc1)/C(C(=O)OC)=C(\C)NCc1ccccc1	x	0.3%	-1.7%	x	1.5%	u
COc1ccc(NC(=O)/C(Cl)=C(/Cl)S(=O)Cc2ccccc2Cl)cn1 (stereo not drawn)	x	-170.2%	x	u	-13.0%	0.631µM*
CCOC(=O)c1c(NC(=O)CSc2nnc(-c3ccc(OC)cc3)o2)sc2c1CCC2	x	4.4%[0.074 µM]	x	x	x	x
COc1ccc(-c2ccc(SCC(=O)N3CCOCC3)nn2)cc1OC	-19.0	-59.8%[10 µM]	-20.6%	5.1%	-4.6%	-2.5%
COc1ccc(C(=O)C(/C=N/O)=N/Nc2ccc(F)cc2)cc1	x	-118.4%	x	u	u	14.8%
O=C(NC1CCCC1)C(c1cccs1)N(Cc1ccco1)C(=O)Cn1nnc(-c2cccs2)n1 (stereo not drawn)	u	6.7%[10 µM]	-9.6%	9.5%	-1.7%	10.2%
CCCn1c(SCC(=O)OCc2ccccc2)nc2c1c(=O)n(C)c(=O)n2C	5.6	-7.4%[10 µM]	-5.6%	0.9%	3.9%	22.4µM*
COc1cc2c(cc1OC)C(=O)OC2	x	x	-16.7%	x	x	8.2%
Cn1c(=O)c2c(nc(SCc3cccnc3)n2Cc2ccccc2)n(C)c1=O	-14.4	-6.4%[10 µM]	-22.4%	-12.5%	-4.0%	22.4µM*
